PubChem BioAssay (EPA / NIEHS)
Several values for one entry are separate records, joined by “and”; a condition that tells them apart may be missing. Identical values can stand only once. The source holds several records for some structures; these can differ, active in one and inactive in another. Activity calls are given as the source filed them. How the source made its calls: active means hit-call score of the fitted dose curve at least 0.9, where 1 is the maximum; inactive means score below 0.9.

Key:
[1] = read-out: TIMP metallopeptidase inhibitor 1 (TIMP1), TIMP1 (gene 7076); assay: BSK_hDFCGF_TIMP1: BioMAP Diversity Plus: hDFCGF Assay for TIMP metallopeptidase inhibitor 1 (TIMP1) Biomarker Activity (AID 2283062); conditions: primary human foreskin fibroblasts; actives raise or lower the signal
Procedure, shortened: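 ELISA readout of TIMP-1 from human dermal foreskin fibroblast cultures 24 h post-dosing. Curves were fitted in both directions against DMSO baseline, with SRB total-protein staining in parallel cultures as a cytotoxicity check.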

[2] = read-out: Monokine induced gamma interferon (MIG), CXCL9 (gene 4283); assay: BSK_hDFCGF_MIG: BioMAP Diversity Plus: hDFCGF Assay for Monokine induced gamma interferon (MIG) Biomarker Activity (AID 2283063); conditions: primary human foreskin fibroblasts; actives raise or lower the signal
Procedure, shortened: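 Fibroblasts (human foreskin, primary) dosed, 24 h, MIG by ELISA; fit bidirectional vs DMSO.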

[3] = read-out: Matrix Metallopeptidase 1 (MMP1), MMP1 (gene 4312); assay: BSK_hDFCGF_MMP1: BioMAP Diversity Plus: hDFCGF Assay for Matrix Metallopeptidase 1 (MMP1) Biomarker Activity (AID 2283064); conditions: primary human foreskin fibroblasts; actives raise or lower the signal
Procedure, shortened: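 MMP1 levels quantified by ELISA 24 h after dosing human dermal fibroblast cultures, with parallel SRB total-protein staining for overt cytotoxicity. Data fitted in both directions against DMSO baseline.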

[4] = read-out: Vascular cell adhesion molecule 1 (VCAM1), VCAM1 (gene 7412); assay: BSK_hDFCGF_VCAM1: BioMAP Diversity Plus: hDFCGF Assay for Vascular cell adhesion molecule 1 (VCAM1) Biomarker Activity (AID 2283065); conditions: primary human foreskin fibroblasts; actives raise or lower the signal;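 on AC50: VCAM-1 protein level quantified by ELISA after 24 h chemical exposure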
Procedure, shortened: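 ELISA read-out of VCAM-1 on human skin fibroblasts, 24 h post-dose; gain or loss of signal fitted bidirectionally against DMSO baseline.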

[5] = read-out: Plasminogen activator inhibitor-1 (PAI1), SERPINE1 (gene 5054); assay: BSK_hDFCGF_PAI1: BioMAP Diversity Plus: hDFCGF Assay for Plasminogen activator inhibitor-1 (PAI1) Biomarker Activity (AID 2283066); conditions: primary human foreskin fibroblasts; actives raise or lower the signal
Procedure, shortened: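 Fibroblasts from human foreskin were treated with test chemical. After 24 h, PAI-1 was measured by ELISA. Activity was fitted in both directions relative to DMSO.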

[6] = read-out: Intercellular Adhesion Molecule 1 (ICAM1), ICAM1 (gene 3383); assay: BSK_KF3CT_ICAM1: BioMAP Diversity Plus: KF3CT Assay for Intercellular Adhesion Molecule 1 (ICAM1) Biomarker Activity (AID 2283067); conditions: primary human keratinocytes with fibroblasts; actives raise or lower the signal
Procedure, shortened: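 ELISA readout of ICAM-1; KF3CT human skin co-culture (keratinocytes + foreskin fibroblasts), 24 h post-dose; gain/loss fit vs DMSO baseline.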

[7] = read-out: Interferon-gamma inducible Protein 10 (IP10), CXCL10 (gene 3627); assay: BSK_KF3CT_IP10: BioMAP Diversity Plus: KF3CT Assay for Interferon-gamma inducible Protein 10 (IP10) Biomarker Activity (AID 2283068); conditions: primary human keratinocytes with fibroblasts; actives raise or lower the signal
Procedure, shortened: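 In a primary skin co-culture of keratinocytes and fibroblasts, IP-10 is quantified by ELISA at 24 h after dosing. SRB staining of parallel wells monitors overt toxicity. Curves are fitted both directions against DMSO.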

[8] = BSK_KF3CT_SRB: Viability Assessment in the BioMAP Diversity Plus: KF3CT Assay (AID 2283069); conditions: primary human keratinocytes with fibroblasts;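 further: total protein by sulforhodamine B staining as a cytotoxicity measure; read 24 h after compound addition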
Procedure, shortened: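 Cytotoxicity was gauged by SRB staining (0.1% SRB, 10% TCA fixation, 560 nm) of parallel cultures at 24 h. The cells were primary human skin keratinocytes co-cultured with fibroblasts, and activity was fitted in both directions against DMSO.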

[9] = read-out: Interleukin-1 alpha (IL1a), IL1A (gene 3552); assay: BSK_KF3CT_IL1a: BioMAP Diversity Plus: KF3CT Assay for Interleukin-1 alpha (IL1a) Biomarker Activity (AID 2283070); conditions: primary human keratinocytes with fibroblasts; actives raise or lower the signal
Procedure, shortened: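 IL-1a was detected by ELISA 24 h after chemical treatment of a co-culture of human skin keratinocytes and foreskin fibroblasts. Gain or loss of signal was fitted against the DMSO baseline.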

[10] = read-out: TIMP metallopeptidase inhibitor 2 (TIMP2), TIMP2 (gene 7077); assay: BSK_KF3CT_TIMP2: BioMAP Diversity Plus: KF3CT Assay for TIMP metallopeptidase inhibitor 2 (TIMP2) Biomarker Activity (AID 2283071); conditions: primary human keratinocytes with fibroblasts; actives raise or lower the signal
Procedure, shortened: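 Chemicals were dosed onto human skin primary co-cultures of keratinocytes and foreskin fibroblasts, and TIMP-2 was measured by ELISA after 24 hours. Activity in either direction was fitted relative to DMSO.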

[11] = read-out: Transforming growth factor beta 1 (TGFb1), TGFB1 (gene 7040); assay: BSK_KF3CT_TGFb1: BioMAP Diversity Plus: KF3CT Assay for Transforming growth factor beta 1 (TGFb1) Biomarker Activity (AID 2283072); conditions: primary human keratinocytes with fibroblasts; actives raise or lower the signal
Procedure, shortened: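 KF3CT co-culture (keratinocytes + fibroblasts), 24 h exposure → TGF-b1 ELISA → bidirectional fit, DMSO = baseline. Parallel SRB total-protein staining (0.1% SRB, 10% TCA fixation, 560 nm) for cytotoxicity.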

[12] = read-out: C-C motif chemokine 2 (Homo sapiens) (UniProt P13500); assay: BSK_KF3CT_MCP1: BioMAP Diversity Plus: KF3CT Assay for Monocyte Chemoattractant Protein 1 (MCP1/CCL2) Biomarker Activity (AID 2283073); conditions: primary human keratinocytes with fibroblasts; actives raise or lower the signal
Procedure, shortened: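 KF3CT skin co-culture (keratinocytes/foreskin fibroblasts), 24 h post-dose; MCP-1 by ELISA; gain/loss of signal fit bidirectionally vs DMSO baseline.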

[13] = read-out: CD40, CD40 (gene 958); assay: BSK_LPS_CD40: BioMAP Diversity Plus: LPS Assay for CD40 Biomarker Activity (AID 2283076); conditions: primary human HUVEC with PBMC; actives raise or lower the signal
Procedure, shortened: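 ELISA readout of CD40 in HUVEC/PBMC co-culture (BSK_LPS system), 24 h post-dosing; bidirectional curve fit, DMSO baseline; parallel SRB total-protein staining for cytotoxicity.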

[14] = read-out: E-selectin (Homo sapiens) (UniProt P16581); assay: BSK_LPS_Eselectin: BioMAP Diversity Plus: LPS Assay for Eselectin Biomarker Activity (AID 2283077); conditions: primary human HUVEC with PBMC; actives raise or lower the signal
Procedure, shortened: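 ELISA readout of E-selectin, 24 h post-dose, HUVEC + PBMC co-culture (LPS system). Gain or loss of signal vs DMSO baseline, bidirectional fit.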

[15] = read-out: Interleukin-8 (IL8), CXCL8 (gene 3576); assay: BSK_LPS_IL8: BioMAP Diversity Plus: LPS Assay for Interleukin-8 (IL8) Biomarker Activity (AID 2283078); conditions: primary human HUVEC with PBMC; actives raise or lower the signal
Procedure, shortened: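 HUVEC + PBMC co-culture, LPS-activated; test chemicals dosed, IL-8 read by ELISA at 24 h. Bidirectional curve fit vs DMSO baseline (gain or loss of signal).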

[16] = BSK_LPS_SRB: Viability Assessment in the BioMAP Diversity Plus: LPS Assay (AID 2283079); conditions: primary human HUVEC with PBMC;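 further: total protein by sulforhodamine B absorbance as a cytotoxicity measure; measured one day after compound addition; fitted in both directions against DMSO so loss or gain of signal counts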
Procedure, shortened: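 HUVEC + PBMC co-culture, LPS-stimulated; compound 24 h. 10% TCA fix, 0.1% SRB stain, A560. Bidirectional fit vs DMSO.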

[17] = read-out: Interleukin-1 alpha (IL1a), IL1A (gene 3552); assay: BSK_LPS_IL1a: BioMAP Diversity Plus: LPS Assay for Interleukin-1 alpha (IL1a) Biomarker Activity (AID 2283080); conditions: primary human HUVEC with PBMC; actives raise or lower the signal
Procedure, shortened: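 HUVEC/PBMC co-culture, LPS system; 24 h after dosing; IL-1a by ELISA; gain or loss of signal fitted bidirectionally vs DMSO baseline.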

[18] = read-out: Monocyte Chemoattractant Protein-1 (MCP1), CCL2 (gene 6347); assay: BSK_LPS_MCP1: BioMAP Diversity Plus: LPS Assay for Monocyte Chemoattractant Protein-1 (MCP1) Biomarker Activity (AID 2283081); conditions: primary human HUVEC with PBMC; actives raise or lower the signal;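 on AC50: secreted MCP-1 protein quantified by ELISA in culture supernatant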
Procedure, shortened: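 ELISA read-out of MCP-1 after 24 h chemical dosing of a human umbilical vein endothelial cell/peripheral blood mononuclear cell co-culture stimulated with LPS. Gain or loss of signal fitted relative to DMSO controls.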

[19] = read-out: urokinase plasminogen activator (uPA), PLAU (gene 5328); assay: BSK_KF3CT_uPA: BioMAP Diversity Plus: KF3CT Assay for urokinase plasminogen activator (uPA) Biomarker Activity (AID 2283075); conditions: primary human keratinocytes with fibroblasts; actives raise or lower the signal
Procedure, shortened: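 ELISA read-out of uPA 24 h after dosing human skin keratinocytes co-cultured with foreskin fibroblasts. Signal change fitted both ways relative to DMSO; sulforhodamine B on parallel cultures marks overt cytotoxicity.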

Measured: AC50

Chain of E-selectin (Homo sapiens) (P16581 whole entry, looked up): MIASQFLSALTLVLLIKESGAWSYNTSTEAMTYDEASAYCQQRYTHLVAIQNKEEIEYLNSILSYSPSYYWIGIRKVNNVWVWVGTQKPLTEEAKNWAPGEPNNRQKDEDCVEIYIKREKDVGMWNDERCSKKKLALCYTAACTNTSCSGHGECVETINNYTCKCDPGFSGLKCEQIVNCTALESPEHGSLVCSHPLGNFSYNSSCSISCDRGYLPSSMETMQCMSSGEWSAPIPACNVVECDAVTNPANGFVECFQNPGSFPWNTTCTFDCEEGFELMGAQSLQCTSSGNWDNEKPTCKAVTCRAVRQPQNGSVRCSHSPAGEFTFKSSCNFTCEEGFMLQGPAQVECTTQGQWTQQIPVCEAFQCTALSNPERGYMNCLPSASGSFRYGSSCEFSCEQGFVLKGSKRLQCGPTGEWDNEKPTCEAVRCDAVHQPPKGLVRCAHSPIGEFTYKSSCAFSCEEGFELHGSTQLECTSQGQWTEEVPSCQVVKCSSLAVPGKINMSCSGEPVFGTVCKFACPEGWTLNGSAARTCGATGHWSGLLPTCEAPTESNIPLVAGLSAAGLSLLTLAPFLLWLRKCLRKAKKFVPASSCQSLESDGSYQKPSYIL

C=CC(C)(CCC=C(C)C)OC(C)=O (stereo not given)
inactive: [1] | [2] | [3] | [4] | [6] | [7] | [8] | [9] | [11] | [12] | [13] | [14] | [15] | [16] | [17] | [18]
active: [5] 29.8 µM | [10] 32 µM

O=C(O)C(F)(F)OC(F)(F)C(F)(F)OC(F)(F)C(F)(F)OC(F)(F)C(F)(F)C(F)(F)C(F)(F)F
inactive: [8]
active: [1] 10.6 µM and 8.08 µM | [2] 12.1 µM and 10.3 µM | [3] 7.6 µM and 8.44 µM | [4] 7.84 µM and 6.66 µM | [5] 11.4 µM | [7] 7.51 µM and 7.14 µM | [8] 8.04 µM | [9] 14.2 µM and 11.1 µM | [10] 8.14 µM and 7.33 µM | [12] 8.05 µM and 8.01 µM | [19] 14.5 µM and 15.7 µM | [13] 30 µM and 36.5 µM | [14] 54.1 µM and 50.8 µM | [15] 47.5 µM and 26 µM | [16] 54.4 µM and 50.9 µM | [17] 44.4 µM and 40.1 µM | [18] 52.4 µM and 46.7 µM

CCCCC(CC)C(=O)OCCOCCOCCOCCOC(=O)C(CC)CCCC (stereo not given)
inactive: [1] | [2] | [3] | [4] | [5] | [6] | [7] | [8] | [9] | [10] | [11] | [12] | [19] | [13] | [14] | [15] | [16] | [17] | [18]
